Results on 107 compounds are retold here after PubChem BioAssay AID449764 (Southern Research Specialized Biocontainment Screening …, 2010).

In all, about 2,300 compounds went through this assay and about 1,700 (74%) were called active. How the calls were made is not given here. So high a share suggests a set chosen from earlier hits. This is one part of the list. Measured potencies and affinities stand elsewhere.

The test can be described thus: Mycobacterium tuberculosis H37Rv growth inhibition, no glycerol, confirmatory dose response (AID 449764).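 Further: growth read after 7 days of incubation.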 The settings on record: series mostly up to 100 µM.
Consider `C[C@]12CCC(=O)C[C@@H]1CC[C@@H]1[C@@H]2CC[C@]2(C)C=CC[C@@H]12`, for which the compound was classed as inactive.

As for `Cn1c(=S)c2[nH]c(SCCN3CCCC3)nc2n(C)c1=O`, the compound was called inactive.

Turning to `CCOC(=O)c1ccc(N=C(CC)c2c(O)n(C)c(=O)n(C)c2=O)cc1`, the compound was called inactive.

In the case of `CCCN(CC1CC1)C(=O)COC(=O)c1ccc2c(c1)C(=O)N(c1ccc(OCC)cc1)C2=O`, the compound was called inactive.

Consider `CN(C(=O)COC(=O)/C=C/c1ccc(Cl)c(Cl)c1)c1c(N)n(Cc2ccccc2)c(=O)[nH]c1=O`, for which the call was inactive.

Take `C=CCOc1ccc(/C=C/C(=O)OCC(=O)NCC2CCCO2)cc1` (configuration not stated): the compound was classed as inactive.

For the compound `CC(C)c1ccc(-c2nn(-c3ccccc3)cc2C(=O)NCC2CCCO2)cc1` (configuration not stated), the outcome was inactive.

Regarding `O=S(=O)(c1ccc(Cl)cc1)N1CCC(n2cnc3cc(C(F)(F)F)ccc32)CC1`, the outcome was inactive.

Turning to `O=C1NC(=Nc2ccccc2)S/C1=C\C=C\c1ccco1`, the outcome was inactive.

Regarding `CCCC(O)(CCC)C(=O)NNc1ccc(C)cc1`, the compound was called inactive.

Take `CC(=O)N1C(Nc2ccc(Cl)cc2)CCN1c1ccccc1` (configuration not stated): the result was inactive.

Turning to `CCOc1ccc(N=CNc2ccc(OCC)cc2)cc1`, the call was inactive.

As for `Cc1ccc(C(=O)Nc2ccc3c4c(cccc24)CC3)cc1[N+](=O)[O-]`, the result was inactive.

For the compound `Cc1cc(NC(=O)CCN2C(=O)C3C4C=CC(C4)C3C2=O)ccc1Br` (configuration not stated), the compound was called inactive.

With `CCn1c(SCC(=O)Nc2nc3ccc(C)cc3s2)nc2c(c1=O)SC(C)C2` (configuration not stated), the compound was classed as inactive.

Regarding `Cc1ccc(-c2ccc(=O)n(CC(=O)N3CCN(c4cc(Cl)ccc4C)CC3)n2)cc1`, the call was inactive.

As for `CCOC(=O)c1ccc(N=Cc2c(O)c3ccccc3oc2=O)cc1`, the compound was classed as inactive.

Consider `O=C(CCC1CCCC1)c1c(O)c2ccccc2oc1=O`, for which the compound was classed as inactive.

Turning to `CCCCCCCCCCC[C@@H](C[C@@H]1OC(=O)[C@H]1CCCCCC)OC(=O)[C@H](CC(C)C)NC=O`, the compound was called inactive.

On to `COc1cccc(/C=C/c2nc(C#N)c(NCC(C)C)o2)c1`, for which the compound was classed as inactive.

As for `O=C(O)Cc1c[nH]c2ccc(O)cc12`, the compound was classed as inactive.

On to `O=C1C(=O)c2ccccc2C(O)=C1C1CCC(c2ccc(Cl)cc2)CC1` (configuration not stated), for which the call was inactive.

In the case of `O=C1C(c2ccccc2)=[N+]([O-])c2ccccc21`, the outcome was inactive.

As to `COc1ccc(N=C/C=C2/C=C(c3ccccc3)OC(C)(C)O2)cc1`, the call was inactive.

`CCCCOC(=O)c1ccc(O)cc1`: the outcome was inactive.

Consider `CCOc1ccc(/C=C/C2=Cc3c(sc(NC(=O)CSc4n[nH]c(N)n4)c3C#N)C(C)(C)C2)cc1`, for which the compound was classed as inactive.

`Cc1ccc(C(=O)COC(=O)C2CC(=O)N(c3nc(-c4ccccc4)cs3)C2)cc1C` (configuration not stated): the compound was called inactive.

In the case of `Cc1cc(C)n2[nH]c(=O)c(N=Nc3cccc(C(F)(F)F)c3)c2n1`, the compound was classed as inactive.

On to `Cc1[nH]n(-c2ccccc2)c(=S)c1C=NCCCN=Cc1c(C)[nH]n(-c2ccccc2)c1=S`, for which the compound was classed as inactive.

Consider `O=c1ccn(-c2ccccc2)[nH]1`, for which the result was inactive.

For the compound `Cc1c(O)c(=O)n(-c2ccccc2)n1C`, the compound was called inactive.

Regarding `O=C(OCC(=O)C12CC3CC(CC(C3)C1)C2)c1ccc(O)cc1O`, the call was inactive.

For `CC(=O)NC1C(c2nc3ccccc3s2)=C(c2ccccc2)C(=O)N1c1ccc(C)cc1` (configuration not stated), the outcome was inactive.

As for `CCc1ccc(N=CC23c4ccccc4C(c4ccccc42)C2C(=O)N(c4ccc(OC)cc4)C(=O)C23)cc1` (configuration not stated), the call was inactive.

For the compound `COc1ccc(NCc2n[nH]nc2-c2ccccc2)cc1Cl`, the call was inactive.

With `C=CCSc1n[nH]c(-c2ccc(OCCCC)cc2)n1`, the result was inactive.

Take `O=C(O)C1CC=CCC1C(=O)NNc1ccccc1` (configuration not stated): the outcome was inactive.

For `CCOP(=O)(OCC)/C(=C/N1CCCCC1)NC(=O)c1ccccc1`, the outcome was inactive.

On to `CCOc1cc(C(=O)OCc2ccc(C(=O)OC)o2)cc(Br)c1OC`, for which the outcome was inactive.

Turning to `Cc1nc2cc(C(F)(F)F)ccc2n1C1CCN(Cc2nnnn2Cc2ccc3c(c2)OCO3)CC1`, the outcome was inactive.

Turning to `Cc1ccc(NC2Sc3ccccc3NC2=O)cc1Cl` (configuration not stated), the call was inactive.

For `Cc1nc2sccn2c1-c1nc(-c2cc3ccccc3o2)cs1`, the compound was called inactive.

As for `Cc1ccc(-c2nnc(NCc3nc4ccccc4[nH]3)c3ccccc23)cc1S(=O)(=O)N1CCCCC1`, the compound was classed as inactive.

For `Cn1ccnc1C(O)c1cc(C(C)(C)C)c(O)c(C(C)(C)C)c1` (configuration not stated), the compound was called inactive.

Regarding `COc1ccc(NC(=O)c2oc3ccc(S(=O)(=O)N4CCOCC4)cc3c2C)cc1`, the compound was called inactive.

As for `O=C(N/N=C/c1c(F)c(F)c(F)c(F)c1F)c1cccc(S(=O)(=O)N2CCOCC2)c1`, the compound was classed as inactive.

On to `CC(C)(C)c1ccc(C2C3=C(CCCC3=O)NC3=C2C(=O)c2ccccc23)cc1` (configuration not stated), for which the outcome was inactive.

With `CC(C(=O)NC(=O)NC1CCCCC1)N(C)CC(=O)Nc1ccc(F)c(F)c1F` (configuration not stated), the compound was classed as inactive.

For the compound `Cc1ccccc1C(=O)Nc1ccc(-c2nc3ccc(C(=O)c4ccccc4)cc3[nH]2)cc1`, the result was inactive.

On to `ClC1=C(Cl)C(Cl)=C(Cl)C1=C/C=C/c1ccccc1`, for which the call was inactive.

`CC(C)c1ccc2[nH]c(O)c(N=NC(=O)c3ccc(CSc4nncn4C)cc3)c2c1`: the outcome was inactive.

Consider `CCOc1ccc(NC(=O)CSc2cn[nH]n2)cc1`, for which the result was inactive.

Turning to `COC(=O)c1ccc(CSc2nc3cc(Cl)ccc3o2)cc1`, the outcome was inactive.

Turning to `CCOC(=O)c1ccc(N=C2SC(C(=O)Nc3ccc(C(=O)O)cc3)CC(=O)N2Cc2cccs2)cc1` (configuration not stated), the outcome was inactive.

In the case of `CCC(C)Nc1nc2c(C)cccn2c(=O)c1C=Nc1ccc(OC)cc1` (configuration not stated), the compound was called inactive.

For `COc1ccc(NC2(c3ccc(Cl)cc3)C(=O)c3ccccc3C2=O)cc1`, the compound was called inactive.

Turning to `COc1ccc(C(=O)NNc2ccccc2)cc1OC`, the compound was classed as inactive.

As to `CC(C)C(=O)Nc1cccc(-c2nc3ccccc3c(=O)o2)c1`, the outcome was inactive.

Turning to `Cn1c(=O)c2cc(NCc3ccccc3)nnc2n(C)c1=O`, the call was inactive.

With `Cc1ccc(C(=O)N2N=C(CC(C)C)CC2(O)C(F)(F)F)o1` (configuration not stated), the result was inactive.

On to `CCOc1ccc(C2=Nc3ccc(Br)cc3C(c3ccc(N4CCOCC4)cc3)=NN2)cc1`, for which the result was inactive.

As for `CCOc1ccc(N2CCc3c(C)nc(SC)nc32)cc1`, the outcome was inactive.

Consider `Cc1nc(Nc2ccc(Cl)c(Cl)c2)sc1C(=O)Nc1ccccc1`, for which the call was inactive.

As to `Cc1ccc(NC(=O)c2ccc(CSc3nnc(C)s3)cc2)c(C)c1`, the compound was classed as inactive.

On to `CCCCN(CC)c1nc(N)c2c(N)nc(OCC)cc2c1C#N`, for which the outcome was inactive.

Consider `CC(C)C[C@H]1C(=O)N2CCC[C@H]2[C@]2(O)O[C@](NC(=O)C3C=C4c5cccc6[nH]c(Br)c(c56)C[C@H]4N(C)C3)(C(C)C)C(=O)N12` (some centres not stated), for which the call was inactive.

On to `O=C1N/C(=N\N=C\c2ccccn2)SC1Cc1cccc(SC(F)F)c1` (configuration not stated), for which the result was inactive.

In the case of `CCc1ccc(CCOc2ccc(CC3SC(=O)NC3=O)cc2)nc1` (configuration not stated), the compound was called inactive.

As for `FC(F)(F)c1ccc(N2CCOCC2)c(Nc2nc3ccccc3n3cnnc23)c1`, the outcome was inactive.

Regarding `CSc1cc(-c2ccncc2)nc(-c2ccc(Cl)cc2)c1`, the call was inactive.

For `CCCCN(CCCC)c1nc(-c2ccncc2)nc2ccccc12`, the outcome was inactive.

In the case of `O/N=C/c1ccc2ccccc2c1`, the call was inactive.

For `Cc1ccc2c(c1)C(c1ccc(N3CCOCC3)cc1)=NNC(c1cccs1)=N2`, the compound was called inactive.

Take `CCc1ccc(/C=C/C(=O)c2cc(Br)ccc(=O)c2O)cc1`: the compound was classed as inactive.

On to `Cc1ccccc1-n1c(O)c(C=Nc2ccc3c(c2)OCO3)c(=O)[nH]c1=O`, for which the result was inactive.

With `C=CCc1c(C)nc2ccc(C(=O)OCC)cc2c1Cl`, the compound was called inactive.

As to `CCn1c(SCC(=O)Nc2ccc3c(c2)oc2ccccc23)nnc1-c1ccc(N)cc1`, the compound was classed as inactive.

As for `O=S(=O)(c1ccc(Oc2ccc3oc4ccccc4c3c2)nc1)N1CCCC1`, the result was inactive.

For the compound `COc1ccc(-c2cc(O)cc(O)c2)cc1`, the call was inactive.

Regarding `CCCCCCOc1ccc(/C=C/C(=O)N2CCOCC2)cc1OC`, the compound was classed as inactive.

As for `CCCCOC1CC(c2ccc(OCc3ccc(OC)cc3)c(OC)c2)N(C)O1` (configuration not stated), the call was inactive.

For `O=[N+]([O-])/C=C/c1cn(Cc2ccccc2)c2ccccc12`, the outcome was inactive.

As for `Oc1ccc(/C=N/n2c3ccccc3c3ccccc32)cc1`, the compound was called inactive.

On to `Cc1ccc(Nc2nc(N)c([N+](=O)[O-])c(N3CCCC(C)C3)n2)cc1C` (configuration not stated), for which the call was inactive.

Regarding `Fc1cc(F)cc(Nc2nc(Cl)nc(NC3CCCC3)n2)c1`, the compound was classed as inactive.

For `COc1ccc(N/C(=C2\CCCC2=O)C2CCCCC2)cc1`, the outcome was inactive.

As to `COc1ccc(NC(=O)ON=C2c3ccccc3-c3ccccc32)cc1`, the compound was called inactive.

Turning to `CC(C)(C)c1ccc(-c2nc3[nH]c(=O)cc(NC(=O)c4ccco4)n3n2)cc1`, the compound was classed as inactive.

Take `Cc1ccccc1C(=O)Nc1ccccc1C(=O)NCC(C)C`: the compound was classed as inactive.

Turning to `O=C1NCCC/C1=N\Nc1ccc(Br)cc1`, the compound was called inactive.

For the compound `COc1ccccc1N1CCN(c2ccc(-c3ccccc3)nn2)CC1`, the compound was classed as inactive.

In the case of `CN1CCN(/N=C/c2c3ccccc3c(Cl)c3ccccc23)CC1`, the call was inactive.

Take `COc1cc(C)ccc1OCCOc1c(C)cc(Cl)cc1Cl`: the call was inactive.

As to `O=c1oc(-c2ccccc2[N+](=O)[O-])nc2ccccc12`, the call was inactive.

As for `Cc1noc2ncnc(Sc3ccc(Cl)cc3)c12`, the call was inactive.

For `O/N=C/c1cn(-c2ccc(Cl)cc2)nn1`, the result was inactive.

On to `CN1CCN(c2ccc(C(=O)c3cn(-c4ccc(F)c(Cl)c4)nn3)cc2)CC1`, for which the compound was called inactive.

With `Cc1ccc(Cl)cc1NC(=O)CN1CCN(S(=O)(=O)N2CCOCC2)CC1`, the call was inactive.

Consider `Cc1ccc2[nH]c3c(c2c1)CN(C(=O)CN1CCN(c2ccccn2)CC1)CC3`, for which the compound was classed as inactive.

`CCCCNC(=O)Nc1nnc(-c2ccc(OCC)cc2)o1`: the outcome was inactive.

On to `COc1cc(CNC(=O)CCCCCCC(C)C)ccc1O`, for which the outcome was inactive.

For `CN(C)C=Nc1ccc2nn(-c3ccccc3)nc2c1`, the outcome was inactive.

On to `O=C(Nc1ccc(Cl)cc1)N(Cc1nc2ccccc2c(=O)[nH]1)Cc1cccs1`, for which the outcome was inactive.

Take `CCOc1ccc(N/C(C)=C/C(=O)c2ccc3c(c2)OCCO3)cc1`: the result was inactive.

In the case of `Cc1[nH]nc(SCC(=O)NCc2ccccc2)c1[N+](=O)[O-]`, the compound was called inactive.

Take `CCC(C)n1c(NC(=O)c2ccccc2)c(C#N)c2nc3ccccc3nc21` (configuration not stated): the call was inactive.

For `COc1ccc(-c2oc3ccc(-c4ccc(OC)nc4)cc3c2C#CC2(O)CCCCC2)cc1`, the result was inactive.
